Compounds with a hit are over-represented: about 3.4% of the library has one in this group of screens.
GPR151 activ – human GPR151 activation | Q8TDV0 | PathHunter beta-arrestin GPR151 cells, luminescence | activation, % at 11.2 µM | actives 1% (n = 650,000); in the data active means activation above about 4.9%;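 further: 0% = median of compound wells and 100% = cells with positive control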
MITF primary – human MITF inhibition, primary screen | O75030 | AlphaScreen MITF homodimerization, bead proximity signal | inhibition, % at 2.6 µM | actives 0.91% (n = 650,000) | AID 1259374; in the data active means inhibition above about 50%;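 further: 0% = vehicle wells with protein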
TEAD-YAP inh – TEAD-YAP interaction inhibition; actives 1.4% (n = 640,000); inhibition, % at 9.12 µM; AID 1259422; HEK-TIYL cells, TEAD-Gal4/YAP UAS-luciferase luminescence; in the data active means inhibition above about 32%;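 further: 0% = median of test compound wells and 100% = reference inhibitor wells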
FBW7 activator – human FBW7 E3 ligase activation, primary screen; Q969H0; actives 0.13% (n = 650,000); AID 1259310; AlphaScreen FBW7–phospho-cyclin E peptide binding, activator screen; normalized activity (activation), % at 26.1 µM; in the data active means normalized activity above about 1.9%;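 further: purified mutant Fbw7 with reduced substrate affinity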
GPR151 confirm – human GPR151 activation, confirmation screen; shares compounds with GPR151 activ; GPR151 PathHunter beta-arrestin cells, luminescence, 90 min; % of EA-reagent control over plate median; activation, % at 11.2 µM; 6,700 tested, under 10 active; AID 1508609;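 active means mean percent activation across replicates above the confirmation screen cutoff of 4.91%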
GPR119 counter – activates human GPR119 in a GPR151 counter-screen; shares compounds with GPR151 activ; GPR119 PathHunter beta-arrestin cells, luminescence, 90 min; 0 = compound-well median, 100 = enzyme-acceptor control; activation, % at 11.2 µM; actives 0.3% (n = 6,700);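 active means mean percent activation in the counterscreen above 29.09%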;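 further: counterscreen on off-target GPR119 to flag nonselective hits from the GPR151 activator screen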
Target sequence (Q8TDV5 whole entry, looked up): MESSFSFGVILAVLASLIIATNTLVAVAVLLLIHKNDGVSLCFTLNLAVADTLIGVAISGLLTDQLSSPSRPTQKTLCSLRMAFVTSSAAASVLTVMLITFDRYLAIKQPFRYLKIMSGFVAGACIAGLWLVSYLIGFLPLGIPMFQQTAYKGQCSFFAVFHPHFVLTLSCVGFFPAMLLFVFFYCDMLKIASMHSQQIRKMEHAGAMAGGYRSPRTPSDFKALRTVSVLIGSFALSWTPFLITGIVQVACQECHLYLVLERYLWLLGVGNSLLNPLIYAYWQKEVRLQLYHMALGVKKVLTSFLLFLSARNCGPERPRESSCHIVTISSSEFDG
* marks the source's active call; other numbers are inactive results; x = no result shown; ! = not confirmed by another sample.

SMILES	GPR151 activ	MITF primary	TEAD-YAP inh	FBW7 activator	GPR151 confirm	GPR119 counter
C[n+]1cccc(C(=O)Nc2ccccc2)c1	5.4*	17	-1	0	-1	-8
O=C(Cn1ncc2c(Cl)cccc21)NCc1cccc(Br)c1	6.5*	0	-9	0	0	0
COCCNc1nc(-c2ccc(OC)c(OC)c2)no1	8.4*	-5	1	0	0	3
Cc1cc(C)cc(NC(=O)c2cc3ccccc3o2)c1	-1	2	-27	0	x	x
CCOc1cccc(CN2CCC(C(=O)NC(C)c3ccccc3)CC2)c1O (stereo unspecified)	5.6*	0	1	0	0	6
Cn1c(=O)c2c(nc(NN)n2Cc2ccccc2)n(C)c1=O	6.8*	6	3	0	-1	-7
O=C(c1ccsc1)N1CCc2ccc(NC(=O)C3(c4ccccc4)CC3)cc2C1	5.9*	10	7	0	-1	-8
CC(=C\c1sc2oc3ccccc3c2[n+]1CCO)/C=C1/Sc2oc3ccccc3c2N1CCO	-1	-8	-1	0	x	x
CCCCn1c(C)nc2c(sc3nc4c(cc32)COC(C)(C)C4)c1=O	9.0*	20	-34	0	1	1
CC(C)N1CCN(Cc2ccc(OC3CCCC3)cc2)CC1CCO (stereo unspecified)	17*	10	13	0	-1	2
CCOc1ccc(C(=O)Nc2nnc(S(=O)(=O)N3CCCCC3)s2)cc1	5.0*	9	-16	0	0	-1
CCOc1ccc(OCC)c(S(=O)(=O)N2CCN(c3ccc(F)cc3)CC2)c1	-1	18	6	0	x	x
N#C/C(=C\c1ccc(N2CCCCC2)c([N+](=O)[O-])c1)c1nn(CCO)c(N)c1C#N	2	19	9	0	x	x
O=C(NCCO)C(=O)NCC(c1cccs1)S(=O)(=O)c1ccccc1 (stereo unspecified)	4.9*	2	-1	0	0	-12
COc1cc(NC(=O)c2ccc(-c3ccc(C(=O)N4CCN(C)CC4)cc3)s2)cc(OC)c1OC	3	12	6	0	x	x
C=COC(=O)C[n+]1csc2ccccc21	-1	4	-4	-1	x	x
O=C(C1c2ccccc2C(=O)N2CCc3ccccc3C12)N1CCN(C2CCCCC2)CC1 (stereo unspecified)	12*	-2	4	0	0	-3
CCNC(=S)NCCc1ccc(Cl)cc1	5.5*	11	-22	0	0	3
CSc1cccc(N=CC2=C(O)CC(C)(C)CC2=O)c1	7.1*	-11	3	0	-1	-4
CCCSc1ncnc2c1c(-c1ccccc1)cn2-c1cccc(F)c1	7.6*	-7	-4	0	0	13
Cc1cccc(NC(=O)c2ccc3c(=O)n(-c4ccc(F)cc4)c(=S)[nH]c3c2)c1	0	12	-4	0	x	x
Cc1cc(NC(=O)c2cc(-c3ccccc3O)no2)nn1CC(=O)N1CCOCC1	5.6*	6	-8	0	1	5
Cc1ccc(-c2noc(CNC(=O)c3ccccc3C)n2)cc1	1	-6	3	0	x	x
CCCCOc1cccc(OCCCN2CCN(C)CC2)c1	0	-8	6	0	x	x
CC(=O)N(C)c1ccc(NC(=O)c2ccco2)cc1	5.3*	8	-27	0	-1	-6
SMILES	GPR151 activ	MITF primary	TEAD-YAP inh	FBW7 activator	GPR151 confirm	GPR119 counter
O=C(CC1(C(F)(F)F)NN=C(c2ccccc2)S1)c1ccc(Cl)cc1 (stereo unspecified)	0	13	-58	0	x	x
O=C1NC(c2ccc(O)cc2)Nc2sc3c(c21)CCCC3 (stereo unspecified)	1	13	-7	0	x	x
O=C(NCc1ccccn1)c1cccc(OC2CCN(C3CCSCC3)CC2)c1	8.7*	1	5	0	0	6
CCOC(=O)C1CCN(CCC(=O)Nc2ccc(Br)c(C)c2)CC1	10*	9	-9	2	0	-8
Cc1cccc(NC(=O)C2CCCN(S(=O)(=O)c3ccc4[nH]c(=O)ccc4c3)C2)n1 (stereo unspecified)	5.3*	6	3	0	0	-13
O=C(CC1C=CCC1)NCc1ccc(Cl)cc1 (stereo unspecified)	-1	18	7	0	x	x
COc1cc([N+](=O)[O-])ccc1NC(=O)Nc1ccc(Cl)cc1F	6.2*	-6	-1	0	2	9
COc1ccc(S(=O)(=O)N2CCC(N3CCCCC3)CC2)cc1OC	6.3*	-8	-2	0	-1	-14
CC1=C(C(=O)O)N2C(=O)[C@@H](NC(=O)C(N)C3=CCC=CC3)[C@H]2SC1 (stereo partly specified)	8.4*!	2	3	1	1	11
CCOCCCNC(=S)N1CCC(NC(=O)c2ccco2)CC1	5.9*	6	-3	0	0	-2
O=C1CCCN1CCn1cnc2c(NCCN3CCOCC3)nc(-c3ccc(N4CCOCC4)nc3)nc21	0	1	-14	0	x	x
Cc1ccccc1OCC(O)Cn1c(SCCC(=O)O)nc2c1c(=O)[nH]c(=O)n2C (stereo unspecified)	-1	13	6	0	x	x
CC(C)NCCOc1ccc(Cl)cc1Br	-2	2	-7	0	x	x
Cn1c(NC(=O)c2ccco2)c(-c2cccs2)c(=O)c2ccccc21	6.6*	7	6	0	0	-3
COc1ccc(C(=O)Nn2c(C3CC3)nc3cc(OC)c(OC)cc3c2=O)c(OC)c1	5.9*	2	1	0	0	-2
O=C1COc2ccc(C(=O)O)cc2N1	0	9	7	0	x	x
C=CCOC(=O)c1cc(-c2ccc(/C=N/Nc3nn[nH]n3)o2)ccc1Cl	5.0*	15	-21	0	1	3
COc1ccc(S(=O)(=O)Nc2ccc(F)c(F)c2)cc1C	14*	8	3	0	1	2
CN(CC(=O)N1c2ccccc2Sc2ccc(Cl)cc21)Cc1ccccc1	4	-3	0	1	x	x
COC(=O)C1=C(C)NC2=C(C(=O)CC(c3ccccc3)C2)C1c1ccc(O)c([N+](=O)[O-])c1 (stereo unspecified)	0	18	9	0	x	x
Cc1cc(/C=C2\C(=O)NC(=S)N(c3ccc(F)cc3)C2=O)c(C)n1C1CC1	5.3*	7	-5	0	-1	-3
OC(CNCCCN1CCOCC1)COC(c1ccc(F)cc1)c1ccc(F)cc1 (stereo unspecified)	-1	36	-1	0	x	x

Screens as filed in PubChem BioAssay.
